According to PubChem BioAssay AID1851 (National Center for Advancing Translational Sciences (NCATS), 2009):
Out of some 16,000 compounds screened, about 5,800 (36%) were called active. Not shown: some 23% with an inconclusive outcome. Calls come from the whole dose curve; as a rule, active = well fitted curve in the direction sought with a large enough effect; inconclusive = small, poorly fitted or top-dose-only effect, or effect the other way; inactive = no such curve, though single readings can be large or run the other way. Some of the results follow.

Biological target: Cytochrome P450 2C19 (Homo sapiens) (UniProt P33261)
Assay: Cytochrome panel assay with activity outcomes
Details: recombinant CYP, pro-luciferin dealkylation, luminescence, p450-cyp2c19; series mostly up to 57.1 µM
% is set by controls: 0 for no effect and ±100 for the full control effect.

Chain of Cytochrome P450 2C19 (Homo sapiens) (P33261 whole entry, looked up): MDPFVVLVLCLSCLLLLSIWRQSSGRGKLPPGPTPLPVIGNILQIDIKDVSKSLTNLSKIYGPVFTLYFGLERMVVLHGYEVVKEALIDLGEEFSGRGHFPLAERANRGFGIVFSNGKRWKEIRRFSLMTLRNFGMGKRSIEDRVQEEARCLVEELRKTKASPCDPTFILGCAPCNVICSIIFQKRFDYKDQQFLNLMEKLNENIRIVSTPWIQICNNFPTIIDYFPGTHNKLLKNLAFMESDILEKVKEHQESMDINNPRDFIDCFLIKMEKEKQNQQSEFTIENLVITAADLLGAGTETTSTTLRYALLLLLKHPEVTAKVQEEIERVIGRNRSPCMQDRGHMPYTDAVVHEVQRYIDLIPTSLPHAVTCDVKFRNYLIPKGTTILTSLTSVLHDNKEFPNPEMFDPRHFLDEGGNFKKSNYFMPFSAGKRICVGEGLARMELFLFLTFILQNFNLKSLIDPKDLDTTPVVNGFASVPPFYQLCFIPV

AC50, active:
CSc1ccccc1NC(=O)CSCc1ccc(C)cc1 1.78 µM
CC(=O)N(/N=C1\Sc2ccccc2C1=O)c1ccccc1C 4.47 µM
Cc1nc(Cl)c(C#N)cc1-c1ccccc1 5.62 µM
COc1ccc(S(=O)(=O)N(CC(=O)N2CCCC2)Cc2ccccc2)cc1 5.62 µM
C=Cc1c(C)c2cc3nc(cc4[nH]c(cc5nc(cc1[nH]2)C(C)=C5CCC(=O)O)c(CCC(=O)OC)c4C)[C@@]1(C)C3=CC=C(C(=O)OC)[C@H]1C(=O)OC (tested in a mixture with another compound) 1.26 µM
c1ccc2cc(-c3csnn3)ccc2c1 3.98 µM
Cc1ccccc1-c1cncnc1NCc1cccnc1 0.398 µM
S=C(Nc1ccc2cn[nH]c2c1)Nc1ccc2cn[nH]c2c1 1 µM
N#Cc1ccc(-c2ccccc2)nc1SCC(=O)c1cccc(Cl)c1 2.24 µM
Cn1c(Oc2ccccc2)c(C=O)c2ccccc21 4.47 µM
O=C(Nc1ccccc1Cl)c1ccccc1Cl 20 µM
O=C(Nc1ccccc1C(=O)NCCc1ccccc1)c1ccco1 8.91 µM
COc1cc(/C=C/C(=O)Nc2cc(C(F)(F)F)ccc2Cl)cc(OC)c1OC 20 µM
O=C(CSCc1ccccc1)Nc1cccc(C(=O)Nc2ccccc2C(=O)O)c1 11.2 µM
O=c1oc2ccccc2cc1-c1csc(NN=C2CCCCC2)n1 1.58 µM
O=C1C(Cl)=C(Sc2nnc3c4ccccc4c4ccccc4c3n2)C(=O)c2ccccc21 1.58 µM
N#Cc1c(NC(=O)C2CC(c3ccccc3Cl)=NO2)sc2c1CCC2 (stereo unspecified) 2 µM
CCN(C(=O)c1cnc(N2CCN(c3ncccn3)CC2)c2ccccc12)c1cccc(Cl)c1 0.251 µM
N#Cc1cc(-c2ccccc2)cnc1Sc1ccc(Cl)cc1 4.47 µM
Nc1nc(Cl)cc(N2CCC(c3cc(-c4ccc(Cl)cc4Cl)n[nH]3)CC2)n1 3.98 µM
OC(Cc1nc2ccccc2[nH]1)c1ccccc1Cl (stereo unspecified) 8.91 µM
O=c1c(-c2nnc(SCc3ccc(Cl)cc3Cl)o2)cccn1Cc1ccccc1 1.26 µM
O=C(NCCCN1CCc2ccccc2C1)Nc1ccc(Cl)cc1 15.8 µM
O=C1CCCN1c1ccc(S(=O)(=O)Oc2cccc(Cl)c2)cc1[N+](=O)[O-] 0.501 µM
CC(C)(CO)Cc1cc(C(C)(C)C)c(O)c(C(C)(C)C)c1 25.1 µM
CCOC(=O)c1ccccc1N/C=C1\CCCCC1=O 22.4 µM
CCCCn1nc2cc(C(=O)NCc3ccc(C(F)(F)F)cc3C(F)(F)F)ccc2c1OCC 12.6 µM
COc1ccc(N2C(=O)c3ccccc3NC2c2ccc(OC)c(CSc3ccccn3)c2)cc1 (stereo unspecified) 0.891 µM
CNC(=O)/C=C1\NC(C)(C)Cc2c1ccc1ccccc21 2.51 µM
O=c1c(-c2ccc(F)c(F)c2)nc2cncnc2n1Cc1ccccc1Cl 6.31 µM
COC(=O)N1CCC2(CC1)CN(c1ccccc1)C2 6.31 µM
O=S(=O)(NCc1cccnc1)c1ccc(Cl)nc1 31.6 µM
CCOC(=O)CC1C(=O)NCCN1S(=O)(=O)c1ccc(Cl)c(Cl)c1 (stereo unspecified) 11.2 µM
COCCNc1ccnc(-c2ccccc2C(F)(F)F)n1 10 µM
C=CCN=C(NC#N)SCc1ccccc1 14.1 µM
c1csc(CNc2nc(-c3ccc4c(c3)OCO4)nc3ccccc23)c1 3.16 µM
COc1ccccc1CNc1ncnc2ccc(-c3ccc4c(c3)OCO4)cc12 3.16 µM
Nc1nc(SC/C=C\c2ccccc2)c2[nH]cnc2n1 1.58 µM
Cc1ccc(S(=O)(=O)CC(O)CN2CCCC2=O)cc1 (stereo unspecified) 10 µM
CS(=O)(=O)N1CC(C(=O)NC2CC2)Oc2ccc(Cl)cc21 (stereo unspecified) 7.08 µM
O=C(CSc1nnc(-c2ccccn2)n1Cc1ccco1)Nc1ccc2c(c1)OCO2 6.31 µM
S=C(NCCSCc1c(Cl)cccc1Cl)Nc1ccccc1 1.41 µM
O=c1c(-c2cccs2)nc2cncnc2n1Cc1ccc(F)cc1 7.94 µM
S=C(NCc1ccco1)N1CCN(C(c2ccccc2)c2ccccc2)CC1 7.08 µM
O=C(Nc1nc(-c2ccccc2)cs1)c1ccc(Br)o1 14.1 µM
COc1ccccc1C/C(N)=N/OC(=O)c1ccc(C)c([N+](=O)[O-])c1 8.91 µM

AC50, inactive:
CC(=O)N1c2ccc(S(=O)(=O)CCC(=O)O)cc2CC1C (stereo unspecified)
Nc1ccc(N2C(=O)c3ccccc3C2=O)c(Cl)c1
COc1ccc(Oc2ncc3ncc(=O)n(C[C@H]4CCCO4)c3n2)cc1
O=c1onc2n1-c1cc(Br)ccc1OC2
NC(=O)CNC(=O)[C@@H]1CC2(CC(c3ccc(Cl)cc3)=NO2)CN1C(=O)c1ccccc1 (stereo partly specified)
O=c1[nH]c2ccccc2n1CCCN1CCN(C(c2ccccc2)c2ccccc2)CC1
COc1ccc(C)cc1NC(=O)c1cc2cc3ccc(C)cc3nc2o1
CC(=O)c1cnc2c(C(=O)O)cnn2c1C
COc1ccc(-n2c(=O)c(-c3ccccc3)nc3cnc(N4CCOCC4)nc32)cc1
CN(C)c1ncc2nc(-c3cccc(C#N)c3)c(=O)n(CCC#N)c2n1
Cc1ccc(C)c(-n2c(Cc3cc(=O)[nH]c(=O)[nH]3)nnc2SCC(=O)NCC2CCCO2)c1 (stereo unspecified)
C#CC[N+](CC)(CC)CC#Cc1cccc(Cl)c1
O=C(CN1C(=O)c2cccc3cccc(c23)C1=O)N1CCCCCC1
Cc1cc(NC(=O)CSc2ccc3nnc(-c4ccc(F)cc4)n3n2)no1
COC(=O)N1CCC2(CCN(C(=O)Nc3ccc(OC)cc3)CC2)CC1
C=CCNC(=O)c1ccc(Cn2c(=S)[nH]c3cc4c(cc3c2=O)OCO4)cc1
COc1cccc(/C(O)=C2/C(=O)C(=O)N(CCCN3CCOCC3)C2c2ccncc2)c1 (stereo unspecified)
CCCCOc1ccc(C(=O)CCN2CCCCC2)cc1
CN[C@]1(C)[C@H]2CC[C@@H](C2)C1(C)C
CCOC(=O)c1c(N2C(=O)Nc3cc(Cl)c(Cl)cc3N2O)sc2c1CCCCC2
CN1CCN(c2ncc3nc(-c4cc(F)cc(F)c4)c(=O)n(Cc4cccs4)c3n2)CC1
CNc1cc(-c2ccccc2CN(C)C)ncn1
CC1(C)CC(=O)C2=C(C1)Oc1nc3ccccc3cc1C2C(C#N)C#N (stereo unspecified)
CNc1ccnc(-c2ccccc2OC)n1
CC[C@H](Cc1c(I)cc(I)c(N)c1I)C(=O)O
CN(C)CC(O)COc1cccc(OCC(O)CN(C)C)c1 (stereo unspecified)
Cc1cnc(CNc2ncncc2-c2cccc(C#N)c2)cn1
CCCCCCCCCCCCCCCC(=O)C(F)(F)F
COCCNc1ccnc(-c2ccccc2CN(C)C)n1
CN1CCN(c2ncc3nc(-c4cccc(C#N)c4)c(=O)n(C)c3n2)CC1
CN(C)C(=O)N1CCCC(C(=O)NCCc2ccccc2)C1 (stereo unspecified)
COCCn1c(=O)c(-c2ccccc2)nc2cnc(Oc3ccccc3)nc21
Cc1ccccc1N1C(=O)c2cc(S(N)(=O)=O)c(Cl)cc2N[C@H]1C
COCCn1c(=O)c(-c2ccc(OC)cc2)nc2cnc(N3CCNCC3)nc21
C[C@H](NCCc1ccc(O)cc1)[C@@H](O)c1ccc(O)cc1
O=[N+]([O-])c1cc(/C=N/N2CCN(C3c4ccccc4-c4ccccc43)CC2)ccc1Cl

activity, negative = inhibition, inactive:
Nc1c(OCC(=O)O)ccc2cc(S(=O)(=O)O)ccc12 -19.3% [at 11.4 µM]
O=C(O)Cc1cccnc1 9.66% [at 11.4 µM]
CCOC(=O)N/N=C1/C[C@@H](O)[C@@H](O)[C@@H]2[C@@H]3C(=O)N(Cc4ccc5c(c4)OCO5)C(=O)[C@H]3CC[C@@H]12 4.88% [at 11.4 µM]
CC1(C)S[C@@H]2[C@H](C(=O)O)N=C(Cc3ccccc3)N2[C@H]1C(=O)O 28.2% [at 11.4 µM]
C[C@@H](CCC(=O)O)C(=O)O 30.5% [at 11.4 µM]
O=C(O)c1nn(-c2ccccc2-c2n[nH]c(=O)[nH]c2=O)c(=O)[nH]c1=O 20.9% [at 11.4 µM]
C[N+]1(C)CCO[C@](O)(c2ccccc2)C1 42.8% [at 11.4 µM]
Nc1ncnc2c([C@@H]3O[C@@H](CO)[C@H](O)[C@@H]3O)nsc12 20.7% [at 11.4 µM]
O=C1[C@H]2CCn3c(=O)n(-c4ccccc4)c(=O)n3[C@H]2[C@H](O)[C@H]2O[C@@H]12 -1.55% [at 11.4 µM]
C[C@@](N)(Cc1c[nH]c2ccccc12)C(=O)O 34.7% [at 11.4 µM]
CC(C)(C)CNCCO 7.05% [at 11.4 µM]
c1c[nH]c(CN2CCOCC2)n1 -4.4% [at 11.4 µM]
N[C@H](C(=O)O)[C@@H](O)c1cnc[nH]1 -17.9% [at 11.4 µM]
CCOC(=O)N/N=C1/C[C@@H](O)[C@@H](O)[C@@H]2[C@@H]3C(=O)N([C@@H](C)c4ccccc4)C(=O)[C@H]3CC[C@H]12 12.9% [at 11.4 µM]
